# A selection: hits, their analogues and other compounds. The true share with any hit is near 3.1%.
# VDR inh: vitamin D3 receptor (human) inhibition. AID 504847. VDR-SRC2-3 peptide fluorescence polarization, 2 h. actives 0.93% (n = 400,000). Potency, µM, without a hit: max response, negative = inhibition, hits mostly inhibitors; note: potency is the fitted concentration of half-maximal effect; % is set by controls: 0 for no effect and ±100 for the full control effect
#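 Reagent solutions, kept cold and dark, are dispensed first; compounds are then pinned in at 23 nl, plates briefly spun, and incubated 2 h at ambient temperature. Inhibition of VDR–SRC2-3 peptide binding is read by fluorescence polarization.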
# PLK1 PBD block: PLK1 (human) polo-box domain binding inhibition; actives 2.8% (n = 360,000); Potency, µM, inactives show max response, negative = inhibition, actives largely listed as inhibitors; P53350; AID 720504; Plk1 PBD binding of FITC phosphopeptide, fluorescence polarization; note: potency is the fitted concentration of half-maximal effect; series mostly up to about 57 µM; % is set by controls: 0 for no effect and ±100 for the full control effect; nearly all actives have a fitted effect of over 65% in size
# PTAP TSG101 blk: blocks PTAP/TSG101 interaction to inhibit HIV-1 budding; Q99816; Fluorescence polarization, FITC-PTAP peptide / Tsg101 binding; Potency, µM (titrated, usually from 115 µM), without a hit: top-dose activity change, negative = inhibition, hits mostly inhibitors; 340,000 tested, under 10 active; AID 493005; active = well fitted inhibition curve with a large enough effect in the main read-out, with a control signal flat, not every such curve was filed as active; inconclusive = small, poorly fitted or top-dose-only effect, or effect the other way, or a change in a side signal; inactive = no such curve, though single readings can be large or run the other way; note: potency is the fitted concentration of half-maximal effect; % of control where 0% means no effect
#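 FP read-out: FITC-PTAP peptide, 50 nM final, binding Tsg101 binding domain, 10 uM final; 20 min, r.t.; 10 mM HEPES pH 7.5, 0.15 M NaCl, 0.01% Tween 20, 3 mM EDTA, 0.1 mM TCEP.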
# TSHR antag: antagonists of human thyroid stimulating hormone receptor; TSHR-expressing cells, TSH-stimulated cAMP HTRF, 2 h; active compounds read low; activity change, negative = inhibition, % at 11.5 µM; actives 0.2% (n = 330,000);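 active = activity change below a set negative limit, meaning inhibition stronger than a set level, cut at about -70% in these data; inconclusive = activity change between two set negative limits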; note: % is set by controls: 0 for no effect and ±100 for the full control effect
# Target sequence (P16473 whole entry, looked up): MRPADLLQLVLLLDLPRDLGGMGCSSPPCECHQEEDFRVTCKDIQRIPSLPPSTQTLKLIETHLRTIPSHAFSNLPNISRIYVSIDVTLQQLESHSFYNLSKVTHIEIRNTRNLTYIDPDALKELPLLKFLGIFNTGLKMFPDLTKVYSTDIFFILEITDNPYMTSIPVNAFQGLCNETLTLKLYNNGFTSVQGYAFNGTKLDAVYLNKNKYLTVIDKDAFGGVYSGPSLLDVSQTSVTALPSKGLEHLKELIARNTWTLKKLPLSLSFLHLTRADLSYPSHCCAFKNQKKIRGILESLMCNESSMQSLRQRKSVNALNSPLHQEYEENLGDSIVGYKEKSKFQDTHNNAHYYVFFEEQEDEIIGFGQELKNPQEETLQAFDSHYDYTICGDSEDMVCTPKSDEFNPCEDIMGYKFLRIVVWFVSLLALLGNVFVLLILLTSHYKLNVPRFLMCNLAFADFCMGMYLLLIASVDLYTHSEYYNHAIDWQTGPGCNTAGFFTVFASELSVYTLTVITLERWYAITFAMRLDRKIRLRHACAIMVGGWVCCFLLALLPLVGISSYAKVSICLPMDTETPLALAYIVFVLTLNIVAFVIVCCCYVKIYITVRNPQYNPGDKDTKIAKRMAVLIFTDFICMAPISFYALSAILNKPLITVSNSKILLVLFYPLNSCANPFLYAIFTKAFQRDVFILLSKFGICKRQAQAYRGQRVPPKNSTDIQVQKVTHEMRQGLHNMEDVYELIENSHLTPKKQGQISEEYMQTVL
#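 Inhibition of cAMP made by TSHR-expressing cells under TSH stimulation (4nM final, EC80; 2 h, 37 deg C) is quantified with a one-step lysis HTRF kit, anti-cAMP cryptate versus cAMP-d2.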
# uPA generation: blocks generation of uPA at the cell surface; cell surface uPA generation assay, qHTS; Potency, µM (titrated, usually from 38.3 µM), for inactives: top-dose activity change, negative = inhibition, most hits filed as inhibitors; actives 0.31% (n = 330,000); AID 540303; active = well fitted inhibition curve with a large enough effect; inconclusive = small, poorly fitted or top-dose-only effect; inactive = no such curve, though single readings can be large or run the other way; tested in mouse RAW 264.7 cells; note: potency is the fitted concentration of half-maximal effect; % is set by controls: 0 for no effect and ±100 for the full control effect; nearly all actives have a fitted effect of over 55% in size
# * hit, by the source's call; ? = inconclusive; / = not tested or not shown. Unless noted, calls come from the whole dose curve; as a rule, active = well fitted curve in the direction sought with a large enough effect; inconclusive = small, poorly fitted or top-dose-only effect, or another doubt; inactive = no such curve, though single readings can be large; an effect the other way counts as inactive or inconclusive.
SMILES,VDR inh,PLK1 PBD block,PTAP TSG101 blk,TSHR antag,uPA generation
Cc1ccc(CS(=O)(=O)c2ncc(Cl)c(C(=O)Nc3ccc(OC(F)F)cc3)n2)cc1,?,21.2µM*,4.1%,?,-3.5%
CCOc1ccc(C(=O)/C=C/c2cc(OC)c(OC)c(OC)c2)cc1,?,-2.8%,-1.8%,-23.1,-5.2%
C/C(=N/NC(=O)CNC(=O)c1ccccc1F)c1ccc2c(c1)CCCC2,-4.8%,8.44µM*,1.6%,-0.2,1.8%
COCCn1c(=O)c(-c2cccs2)nc2cnc(Oc3cccc(Cl)c3)nc21,-0.3%,/,/,/,/
C=CC(C1=CC(=O)C(OC)=CC1=O)c1ccc(O)cc1 (stereo not drawn),-18.2%,/,/,/,/
COc1cc(OC)cc(C(=O)N2CCN(C(=O)c3ccc(OC)c(OC)c3)CC2)c1,-6.9%,-9.7%,-3.0%,16.1,-1.9%
Cc1ccc(S(=O)(=O)N(C)c2nc3ccccc3[nH]c2=S)cc1,?,10.6µM*,0.7%,-7.2,2.4%
O=C(O)CN1C(=O)/C(=C\c2cccc(OCc3ccc(F)cc3)c2)SC1=S,44.7µM*,26.7µM*,-3.7%,-15.0,-0.6%
CCC(CC)NCc1ccc2c(c1)c1ccccc1n2CC,?,21.2µM*,-0.7%,26.6,?
CCN(CC)C(=O)c1c(-c2ccccc2)c(-c2ccccc2)nn(CC)c1=O,8.3%,/,/,/,/
O=c1c2c(-c3ccc([N+](=O)[O-])cc3)csc2nc2n1CCC2,-14.5%,26.7µM*,-0.3%,14.6,6.0%
Cc1ccc2nc(-c3ccccc3)c(Cc3ccccc3C(F)(F)F)n2c1,/,1.7%,/,/,/
Cc1cc(Br)ccc1NC(=O)c1sc2ncn(Cc3ccccc3Cl)c(=O)c2c1C,18.7%,/,/,/,/
COc1ccc(-c2csc(Nc3ccc(S(=O)(=O)Nc4cc(C)on4)cc3)n2)cc1,-22.7%,18.9µM*,-0.8%,-22.7,-1.4%
O=C(Nc1nc(=S)ss1)c1c(F)cccc1F,5.8%,-3.9%,-4.4%,-2.7,13.2%
N=C1/C(=C\c2ccc(-c3cc(Cl)cc(Cl)c3)o2)C(=O)N=C2SC=C(c3ccccc3)N12,11.9%,-7.3%,3.5%,2.4,-7.3%
CN(C)S(=O)(=O)c1ccc(C(=O)Nc2cccnc2)cc1,19.6%,-9.4%,-12.3%,-5.1,1.5%
O=C(NCCOc1ccccc1F)c1cccc(S(=O)(=O)N2CCN(c3ccccc3)CC2)c1,0.8%,-3.2%,0.7%,7.3,-1.4%
COc1ccccc1N1CCN(C(=O)CCc2c(C)nn(-c3ccc(N4CCCC4)nn3)c2C)CC1,8.2%,/,/,/,/
COc1ccc(CCN2C(=O)C3C4CC(C5C(C(=O)N/N=C\c6ccc(Cl)cc6)=NOC45)C3C2=O)cc1OC (stereo not drawn),8.5%,-5.5%,-3.5%,-3.5,-4.3%
O=C(O)c1cccc(NC2=C(N3CCOCC3)C(=O)c3ccccc3C2=O)c1,70.8µM*,-17.7%,-2.2%,-2.7,-1.4%
CCOCC,1.4%,/,/,/,/
CCn1c(=O)c([N+](=O)[O-])c(NCCN(C)C)c2ccccc21,14.8%,-1.8%,-1.9%,-2.9,6.9%
O=C(Nc1ccc(OC(F)F)cc1)c1ncc(Cl)c(Cl)c1Cl,-12.1%,-8.0%,6.2%,-4.6,-1.5%
c1ccc(Nc2ccccn2)cc1,?,23.8µM*,-1.3%,1.6,4.2%
SMILES,VDR inh,PLK1 PBD block,PTAP TSG101 blk,TSHR antag,uPA generation
CN(C)CCCN1C(=O)c2cccc3c(Br)ccc(c23)C1=O,-12.1%,?,?,-0.1,7.94µM*
CC1CC(=O)C(C(C2=C(O)CC(C)CC2=O)c2ccccc2)=C(O)C1 (stereo not drawn),?,11.9µM*,-1.8%,/,-12.1%
CC(OC(=O)CSc1ccc([N+](=O)[O-])cc1)C(=O)NCc1ccco1 (stereo not drawn),-0.8%,-14.2%,-1.1%,1.1,3.0%
Cc1ccc(CN(C(=O)COc2ccc(F)cc2)C2CCS(=O)(=O)C2)o1 (stereo not drawn),9.1%,/,/,/,/
Cc1ccccc1CNC(=O)c1ccc(Cn2c(SCc3cccc(F)c3)nc3cccnc32)cc1,10.9%,/,/,/,/
CCOc1ccc(N(CC)S(=O)(=O)N2CCCC(C(=O)Nc3cc(Cl)ccc3OC)C2)cc1 (stereo not drawn),12.0%,/,/,/,/
COCCCNC(=O)CCc1c(C)nc2nc(-c3cc(OC)cc(OC)c3)nn2c1C,3.2%,/,/,/,/
COc1ccc(C(C[N+](=O)[O-])c2c(-c3ccccc3)cc3ccccn23)c(OC)c1 (stereo not drawn),70.8µM*,-14.2%,-1.6%,6.4,-7.0%
CCCCS(=O)(=O)/C=C\C=C/S(=O)(=O)CCCC,35.5µM*,15µM*,-3.7%,?,1.6%
Cc1onc(-c2ccccc2)c1C(=O)NC(=S)Nc1sc2c(c1C#N)CCCC2,?,7.52µM*,-0.9%,-1.1,3.6%
COc1cccc(C(=O)Nc2nc3nc(-c4ccccc4)cc(=O)n3[nH]2)c1,-2.1%,/,/,/,/
COc1ccc(-c2nn(-c3ccccc3)cc2/C=C2/SC(=S)N(CCC(=O)O)C2=O)c(C)c1,?,11.9µM*,-5.6%,-3.1,-10.4%
CCOCCCNC(=O)c1cc(Sc2cccc(Cl)c2)nc2ccccc12,9.9%,/,/,/,/
Cc1ccc(S(=O)(=O)/N=S(/c2ccccc2)C(C)C)cc1 (stereo not drawn),-19.6%,10.6µM*,-1.9%,-5.0,-2.3%
CN(C)c1ccc(-c2nccc(NCc3cccs3)n2)cc1,-19.6%,/,/,/,/
COc1ccc(CCNC(=O)c2cccc(-n3c(C)nc4cccnc43)c2)cc1OC,14.0%,/,/,/,/
CCOc1ccc(S(=O)(=O)Nc2cc(SCC(=O)O)c(O)c3ccccc23)cc1,17.8µM*,1.68µM*,-2.1%,5.9,?
COc1ccc(NC(=S)N(CCC(C)C)C2CCN(C(C)C)CC2)cc1Cl,?,2.12µM*,-3.2%,2.6,4.2%
CCOC(=O)C(CC)(CC)C(=O)/C=C/c1cccc(Br)c1,79.4µM*,-5.1%,-0.5%,/,-9.0%
Cc1ccccc1OCC(=O)N/N=C/c1ccccn1,-20.8%,29.9µM*,-0.8%,-3.6,-15.0%
O=C(Cc1ccc(Cl)c(Cl)c1)NNC(=S)NCC1CCCO1 (stereo not drawn),-11.8%,-29.2%,-6.8%,10.7,-1.3%
CCOC(=O)COc1c(Br)cc(/C=C2\SC(=O)N(CC(=O)N3CCCC3)C2=O)cc1OC,?,16.8µM*,-4.9%,-11.0,6.9%
O=C1CCCC(O)=C1Sc1ccccc1C(=O)O,-15.7%,21.2µM*,-2.8%,1.7,6.8%
O=C(O)c1ccc(-n2cccc2/C=C2/SC(=O)N(CC(=O)N3CCCC3)C2=O)cc1,8.3%,18.9µM*,-12.9%,-16.5,3.3%
O=C(COc1cccc(Cl)c1)NNC(=S)Nc1ccccc1,?,23.8µM*,-1.0%,-11.1,-1.1%
Cc1ccc(C(=O)CSc2nnc(-c3ccco3)n2C)cc1,50.1µM*,5.97µM*,-1.4%,1.5,1.2%
CN(CC(=O)Nc1cccc(Cl)c1)S(=O)(=O)c1ccc2c(c1)n(C)c(=O)c(=O)n2C,79.4µM*,-7.6%,-6.4%,8.3,-26.7%
Cc1ccc(C#N)c(SCC(=O)Nc2nccs2)n1,-14.7%,0.2%,0.0%,-1.7,6.31µM*
O=C1CCCCCN1Sc1ccccc1,12.6µM*,1.06µM*,-4.3%,-18.3,-10.7%
